Screening data from PubChem.
Most compounds without a hit are left out; they make up all but 12% or so of the library.
AmpC no deterg: blocks E. coli AmpC beta-lactamase in detergent-free assay; actives 0.52% (n = 330,000); Potency, µM (titrated, usually from 57.1 µM), for inactives: top-dose activity change, negative = inhibition, most hits filed as inhibitors; P00811; AID 485341; AmpC nitrocefin hydrolysis, absorbance 480 nm, 0.0001% Triton;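 also: plate controls were no compound for no effect and no enzyme for full effect; nearly all actives have a fitted effect of over 20% in size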
Target sequence (P00811 whole entry, looked up): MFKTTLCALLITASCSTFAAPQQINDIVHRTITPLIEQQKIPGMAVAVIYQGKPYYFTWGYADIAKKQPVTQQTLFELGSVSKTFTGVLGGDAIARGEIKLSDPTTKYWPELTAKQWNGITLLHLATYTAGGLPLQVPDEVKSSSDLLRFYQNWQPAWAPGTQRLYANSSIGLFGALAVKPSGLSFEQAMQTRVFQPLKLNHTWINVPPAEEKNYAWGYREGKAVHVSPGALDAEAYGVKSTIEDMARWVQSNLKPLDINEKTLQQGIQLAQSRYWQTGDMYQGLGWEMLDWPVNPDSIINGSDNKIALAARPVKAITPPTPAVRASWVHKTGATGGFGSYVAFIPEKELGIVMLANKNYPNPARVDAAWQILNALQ
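AmpC (5.3 nM in the dispensed reagent) in 20 mM phosphate pH 7.0 with 0.01% (detergent screen) or 0.0001% Triton X-100 was preincubated with compounds for 15 min at room temperature. Nitrocefin was then added from an 800 uM solution, and hydrolysis was followed at 480 nm.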
Sm TGR block: S. mansoni TGR enzyme inhibition; Q962Y6; purified TGR, DTNB reduction, TNB absorbance 405 nm; Potency, µM (titrated, usually from 114 µM), for inactives: at the top dose activity change, negative = inhibition, most hits filed as inhibitors; actives 3% (n = 360,000); AID 485364; also: % is scaled to controls: 0 for no effect and ±100 for the full control effect; nearly all actives have a fitted effect of over 60% in size
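Kinetic colorimetric format: TGR-catalysed, NADPH-driven DTNB reduction monitored via TNB absorbance. Enzyme dispensed at 20 nM; compound exposure 15 min at room temperature before reaction start.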
Pf growth 96h: inhibits malaria parasite growth, 96 h; actives 6.9% (n = 320,000); Potency, µM (highest dose often 28.7 µM), for inactives: top-dose activity change, negative = inhibition, usual class: inhibitors; P. falciparum luciferase reporter growth, 96 h; AID 504834; also: % is scaled to controls: 0 for no effect and ±100 for the full control effect
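P. falciparum expressing integrated firefly luciferase grown in erythrocytes (2% hematocrit, 0.05% parasitemia final) with compounds for 96 hours at 37 C, 5% CO2. Growth inhibition read as loss of luminescence after adding luciferase detection reagent.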
Pf growth 48h: inhibits P. falciparum growth in the first generation, 48 h; P. falciparum luciferase growth in erythrocytes, 48 h; Potency, µM (doses to about 28.7 µM), inactives show at the top dose activity change, negative = inhibition, hits mostly inhibitors; actives 5.9% (n = 310,000); also: % is scaled to controls: 0 for no effect and ±100 for the full control effect
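Luminescence readout; reporter = integrated firefly luciferase in P. falciparum. RBC culture at 2% hematocrit, 0.1% parasitemia final, 37 C/5% CO2; decreased signal taken as growth inhibition.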
AmpC inh detg: inhibitors of E. coli AmpC beta-lactamase with detergent; P00811; AmpC hydrolysis of nitrocefin, absorbance 480 nm, 0.01% Triton; Potency, µM (top dose mostly 114 µM), without a hit: top-dose activity change, negative = inhibition, usual class: inhibitors; actives 0.041% (n = 370,000); AID 485294;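 also: 0% = no-compound wells and -100% = no-enzyme wells; nearly all actives have a fitted effect of over 25% in size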
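20 mM phosphate pH 7.0 + 0.01% (detergent screen) or 0.0001% Triton X-100; 5.3 nM AmpC reagent; cpd preinc 15 min RT; nitrocefin (800 uM stock) to start; A480 q20 s × 4 min; Activity was normalised to no-enzyme and no-compound control wells.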
SARS PLpro yeast: SARS-CoV PLP inhibition in yeast; Potency, µM (top dose mostly 32.9 µM), for inactives: at the highest dose activity, positive = growth rescue, usual class: activators; AID 485353; actives 0.19% (n = 330,000); S. cerevisiae expressing SARS-CoV PLpro, growth rescue; calls by dose curve; also: 0% is about no effect; nearly all actives have a fitted effect of over 55% in size
The depositor's hits bear a star; ? = inconclusive; . = not tested or not shown; [ ] = another dose, or the depositor's remark. Unless noted, calls follow the shape of the dose curve; as a rule, active = well fitted curve in the direction sought with a large enough effect; inconclusive = small, poorly fitted or top-dose-only effect, or another doubt; inactive = no such curve, though single readings can be large; an effect the other way counts as inactive or inconclusive. Potency is read from the fitted curve at half-maximal effect.

SMILES | AmpC no deterg | Sm TGR block | Pf growth 96h | Pf growth 48h | AmpC inh detg | SARS PLpro yeast
CCOc1ccc(NC(=O)CC2C(=O)N(c3ccc(F)cc3)C(=O)N2Cc2ccc(OC)c(OC)c2)cc1 (stereo not given) | . | 6% | . | . | 23% | .
COc1cc(/C=C/C(=O)N2CCC=CC2=O)cc(OC)c1OC | -8% | -21% | ? | 9.3µM* | ? | .
O=C(CCl)NC1CCCc2ccccc21 (stereo not given) | -9% | 25µM* | 48% | 12µM* | 7% | 0%
CCNC(=O)CC1C(=O)N(c2ccccc2)C(=O)N1CCc1ccc(OC)cc1 (stereo not given) | 1% | 6% | 12µM* | 28% | 1% | -2%
c1ccc2c(c1)ccc1ccccc12 | -22% | . | . | . | . | 3%
COc1cc(OC)cc(C(=O)Nc2cc3c(cc2N2CCCC2)n(C)c(=O)c(=O)n3C)c1 | . | ? | . | . | 13% | .
CN(C)/N=N/c1nc[nH]c1C(N)=O | . | . | 6% | -7% | . | .
COc1ccc(NC(=O)CC2C(=O)N(c3ccc(Cl)cc3)C(=S)N2CCc2ccncc2)cc1 (stereo not given) | 38% | 1% | 13µM* | ? | -9% | -1%
Cc1c(C(=O)NC2CCCc3ccccc32)oc2ccc(S(=O)(=O)N3CCCC3)cc12 (stereo not given) | -31% | 4% | . | ? | -5% | 0%
COc1ccc(C(C(=O)NCC2CCCO2)N(C(=O)CNC(=O)c2ccco2)c2cc(C)cc(C)c2)cc1OC (stereo not given) | 141% | 0% | 3% | 0% | -5% | 5%
Cc1cc(C)cc(NC(=O)CN2C(=O)c3ccccc3Sc3ccc(C(=O)N4CCCC4)cc32)c1 | . | -2% | . | . | 2% | .
O=S(=O)(c1ccc(Br)cc1)c1nc(-c2ccco2)oc1NCCCn1ccnc1 | 121% | 22µM* | ? | 8.3µM* | -1% | 0%
COc1cc(/C=C\C(=O)Nc2cc(=O)n(C)c(=O)n2C)cc(OC)c1OC | 18% | 3% | ? | 5.2µM* | -7% | 3%
COc1ccc(NC(=O)CN(C)C(=O)c2ccccc2Sc2ncnc3sc(C)c(C)c23)cc1 | 134% | 2% | ? | ? | 3% | 10%
CCOc1cc(C(C(=O)NCC2CCCO2)N(C(=O)Cn2nnc3ccccc32)c2ccc(OC)c(OC)c2)ccc1O (stereo not given) | 33% | 32µM* | ? | 9% | 2% | 1%
COc1cc([C@@H]2c3cc4c(cc3[C@@H](OC)[C@H]3COC(=O)[C@H]23)OCO4)cc(OC)c1O | 6% | 10% | 12µM* | 10µM* | -7% | -4%
COc1ccc2[nH]c(C)c(CCN(Cc3cccs3)C(=S)Nc3cccc(F)c3)c2c1 | 45µM* | ? | 0.74µM* | 0.37µM* | 3% | -1%
O=C(Cn1c(=O)nc(-c2ccccc2)c2ccccc21)NCc1ccccc1Cl | . | -2% | . | . | -5% | .
O=C1N(c2ccccc2)c2ccccc2C1(Cc1ccncc1)Cc1ccncc1 | -7% | 0% | ? | ? | -6% | 3%
COc1ccc(CCNC(=O)Cn2nnc(-c3cccc(C(F)(F)F)c3)n2)cc1OC | . | -5% | . | . | -1% | .
O=C1/C(=C\Nc2ccc(OC(F)(F)F)cc2)CCN1c1ncccn1 | -12% | ? | . | 65% | -2% | -12%
Cc1ccccc1NP(=O)(c1ccccc1)c1nc2ccccc2s1 (stereo not given) | -3% | 7% | 25% | ? | 8% | 4%
CCN(CC(=O)Nc1ccc2c(c1)OCCO2)C(=O)/C=C/c1ccc([N+](=O)[O-])cc1 | -57% | -9% | -25% | -15% | -2% | -4%
Cc1nc(Cl)c(C(=O)NC(=O)NCc2ccccc2)c(C)c1Cl | -35% | -8% | 13µM* | 6% | -8% | 15%
CCOc1ccc(N(CC(=O)NCc2ccccc2Cl)S(=O)(=O)c2c(C)noc2C)cc1 | 22% | -3% | ? | 13µM* | 6% | 2%
SMILES | AmpC no deterg | Sm TGR block | Pf growth 96h | Pf growth 48h | AmpC inh detg | SARS PLpro yeast
CCCCCC1CCC(c2n[nH]c(=S)n2C)CC1 (stereo not given) | -17%[2.29 µM] | 5% | 5.9µM* | ? | ? | 1%
CCOc1ccc(C(NC(=O)CC)c2c(O)ccc3ccccc23)cc1 (stereo not given) | -26% | 2% | ? | 13µM* | 0% | 7%
N#Cc1ccccc1OCC(=O)OCC(=O)Nc1ccc2c(c1)OCO2 | -17% | -21% | 7% | -6% | -3% | -3%
COc1ccccc1NC(=O)Cn1c(=O)oc2ccccc21 | 0.4µM* | -8% | 14% | 11% | 1% | 4%
O=S1(=O)N=C(Nc2ccc(O)cc2)c2ccccc21 | -19% | -8% | 9% | 7% | -12% | 0%
Cc1ccccc1-c1nc(S(=O)(=O)c2ccc(Br)cc2)c(NCc2cccnc2)o1 | 7% | -10% | . | 13µM* | 3% | 2%
CC(C(=O)Nc1ccc(OC(F)(F)F)cc1)N1Cc2ccccc2C1=O (stereo not given) | . | -2% | . | . | -3% | .
CC1CCN(S(=O)(=O)c2ccc3c(c2)c(=O)c(C(=O)NC(C)c2ccccc2)cn3C)CC1 (stereo not given) | . | -14% | . | . | -2% | .
CCCC(=O)NC(c1ccc(OC)cc1)c1c(O)ccc2ccccc12 (stereo not given) | -47% | -14% | -1% | 12µM* | 0% | 3%
CC(C)C(NS(=O)(=O)c1cccc2nsnc12)C(=O)NC1CCCCC1 (stereo not given) | -5% | -1% | 10µM* | 15% | -2% | 6%
COc1ccc(NC(=O)Cn2c(=O)oc3cc(S(=O)(=O)N4CCC(C)CC4)ccc32)c(OC)c1 | . | 0% | . | . | 14% | .
O=C(Cn1c(=O)oc2cc(S(=O)(=O)N3CCCCCC3)ccc21)NC1CCCCCCC1 | -24% | 0% | 12µM* | . | ? | 1%
O=C(NC1CCCCC1)N1CCN(c2ncccn2)CC1 | -10% | 1% | 45% | . | 2% | -6%
COc1ccc(CCN2C(=O)N(c3ccc(F)cc3)C(=O)C2CC(=O)Nc2ccccc2)cc1 (stereo not given) | . | -23% | . | . | -8% | .
